In PubChem BioAssay AID1159580 (chemical genetic matrix, 2015):
“And” between values parts separate entries of the source, which are not always exact repeats. Identical values can stand only once. The whole screen tested about 5,500 compounds, of which about 2,000 (36%) were called active. Not shown: some 18% with an inconclusive outcome. Rule as the data show it: active = normalized growth mostly below about 0.91 (no sharp cut-off); inconclusive = no clear call, values can overlap the other calls; inactive = mostly above about 0.92. The list shows a part of the results.

Experiment: chemical genetic growth profiling, strain panel (AID 1159580);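 also: tested at 20 µM; growth read once vehicle control cultures reached saturation at 30 °C; 1 = growth at the plate median or of vehicle wells; lower values mean less growth of the strain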
Conditions: S. cerevisiae deletion strains, growth OD

Measured: normalized growth

CC(C)[C@@H]1CC[C@@H](C)C[C@H]1OC(=O)c1ccccc1
inactive: locus YAL013W, strain DEP1, stronger effect = lower value 1.01 | locus YAL021C, strain ccr4, stronger effect = lower value 1.01 | locus YAL026C, strain drs2, stronger effect = lower value 1.01 | locus YAL030W, strain snc1, stronger effect = lower value 1.01 | locus YBL061C, strain skt5, stronger effect = lower value 1.01 | locus YBR009C, strain hhf1, stronger effect = lower value 0.999 | locus YBR021W, strain FUR4, stronger effect = lower value 0.997 | locus YBR023C, strain chs3, stronger effect = lower value 1.01 | locus YBR171W, strain sec66, stronger effect = lower value 1 | locus YBR229C, strain ROT2, stronger effect = lower value 1.01 | locus YBR231C, strain swc5, stronger effect = lower value 1.02 | locus YBR279W, strain paf1, stronger effect = lower value 1.01 | locus YCL011C, strain gbp2, stronger effect = lower value 1 | locus YCL016C, strain dcc1, stronger effect = lower value 1.01 | locus YCL029C, strain bik1, stronger effect = lower value 0.99 | locus YCL061C, strain MRC1, stronger effect = lower value 1 | locus YCL069W, strain vba3, stronger effect = lower value 1 | locus YCR088W, strain abp1, stronger effect = lower value 1 | locus YDL005C, strain med2, stronger effect = lower value 0.991 | locus YDL035C, strain GPR1, stronger effect = lower value 0.988 | locus YDL040C, strain nat1, stronger effect = lower value 0.993 | locus YDL074C, strain BRE1, stronger effect = lower value 0.995 | locus YDL101C, strain DUN1, stronger effect = lower value 0.999 | locus YDL134C, strain PPH21, stronger effect = lower value 0.962 | locus YDL185W, strain tfp1, stronger effect = lower value 0.997 | locus YDL192W, strain arf1, stronger effect = lower value 0.929 | locus YDR001C, strain nth1, stronger effect = lower value 0.994 | locus YDR069C, strain doa4, stronger effect = lower value 0.999 | locus YDR101C, strain arx1, stronger effect = lower value 0.978 | locus YDR137W, strain rgp1, stronger effect = lower value 0.942 | locus YDR150W, strain NUM1, stronger effect = lower value 1.04 | locus YDR159W, strain sac3, stronger effect = lower value 1.02 | locus YDR162C, strain NBP2, stronger effect = lower value 0.91 | locus YDR195W, strain ref2 0.975 | locus YDR297W, strain sur2, stronger effect = lower value 1.01 | locus YDR318W, strain mcm21, stronger effect = lower value 0.992 | locus YDR334W, strain swr1, stronger effect = lower value 1 | locus YDR335W, strain msn5, stronger effect = lower value 1.01 | locus YDR388W, stronger effect = lower value 0.999 | locus YDR392W, strain spt3, stronger effect = lower value 0.997 | locus YDR502C, strain sam2, stronger effect = lower value 0.995 | locus YEL003W, strain gim4, stronger effect = lower value 1.02 | locus YEL037C, strain rad23, stronger effect = lower value 1.01 | locus YEL061C, strain CIN8 (second series), stronger effect = lower value 1.01 | locus YEL061C, strain CIN8, stronger effect = lower value 1.03 | locus YER015W, strain faa2, stronger effect = lower value 1.01 | locus YER016W, strain bim1, stronger effect = lower value 0.999 | locus YER110C, stronger effect = lower value 1 | locus YER111C, strain swi4, stronger effect = lower value 1.01 | locus YER155C, strain BEM2 (second series), stronger effect = lower value 1.02 | locus YER155C, strain BEM2, stronger effect = lower value 1.01 | locus YER167W, strain BCK2, stronger effect = lower value 1.01 | locus YFR010W, strain ubp6, stronger effect = lower value 1.01 | locus YGL078C, strain dbp3, stronger effect = lower value 0.971 | locus YGL086W, strain mad1, stronger effect = lower value 0.999 | locus YGL167C, strain pmr1, stronger effect = lower value 1 | locus YGL173C, strain kem1, stronger effect = lower value 1.02 | locus YGL227W, strain vid30, stronger effect = lower value 1 | locus YGL240W, strain doc1, stronger effect = lower value 1.03 | locus YGL248W, strain PDE1, stronger effect = lower value 0.94 | locus YGL253W, strain hxk2, stronger effect = lower value 1.01 | locus YGR135W, strain pre9, stronger effect = lower value 0.974 | locus YGR252W, strain gcn5, stronger effect = lower value 0.959 | locus YHR013C, strain ard1, stronger effect = lower value 1.06 | locus YHR027C, strain rpn1, stronger effect = lower value 1 | locus YHR030C, strain SLT2, stronger effect = lower value 1.02 and 1.01 | locus YHR079C, strain IRE1 (second series), stronger effect = lower value 0.997 | locus YHR079C, strain IRE1, stronger effect = lower value 1.01 | locus YHR094C, strain hxt1, stronger effect = lower value 1 | locus YHR129C, strain ARP1, stronger effect = lower value 1.01 | locus YHR142W, strain chs7, stronger effect = lower value 0.976 | locus YHR200W, strain rpn10, stronger effect = lower value 1.02 | locus YIL066C, strain RNR3, stronger effect = lower value 1.01 | locus YIL073C, strain SPO22, stronger effect = lower value 0.881 | locus YIL125W, strain kgd1, stronger effect = lower value 0.99 | locus YIR030C, strain dcg1, stronger effect = lower value 0.996 | locus YJL092W, strain hpr5, stronger effect = lower value 1 | locus YJL095W, strain BCK1 (second series), stronger effect = lower value 1.01 | locus YJL095W, strain BCK1, stronger effect = lower value 0.992 and 1.02 | locus YJL115W, strain asf1, stronger effect = lower value 1 | locus YJL129C, strain trk1, stronger effect = lower value 0.994 | locus YJL134W, strain LCB3, stronger effect = lower value 1.02 | locus YJL154C, strain vps35, stronger effect = lower value 0.993 | locus YJL164C, strain tpk1, stronger effect = lower value 0.997 | locus YJL166W, strain qcr8, stronger effect = lower value 0.984 | locus YJL168C, strain set2, stronger effect = lower value 0.986 | locus YJL187C, strain SWE1 (second series), stronger effect = lower value 1 | locus YJL187C, strain SWE1, stronger effect = lower value 1.01 | locus YJR043C, strain POL32, stronger effect = lower value 1.03 | locus YJR066W, strain TOR1, stronger effect = lower value 0.951 | locus YKL009W, strain mrt4, stronger effect = lower value 0.985 | locus YKL068W, stronger effect = lower value 1.01 | locus YKL085W, strain MDH1 (second series), stronger effect = lower value 1.01 | locus YKL085W, strain MDH1, stronger effect = lower value 1.01 | locus YKL160W, strain elf1, stronger effect = lower value 0.998 | locus YKR001C, strain vps1, stronger effect = lower value 0.91 | locus YKR026C, strain gcn3, stronger effect = lower value 0.977 | locus YKR091W, strain srl3, stronger effect = lower value 0.995 | locus YLL001W, strain dnm1, stronger effect = lower value 0.993 | locus YLL026W, stronger effect = lower value 1 | locus YLL041C, strain sdh2, stronger effect = lower value 0.996 | locus YLR027C, strain aat2, stronger effect = lower value 1 | locus YLR039C, strain RIC1, stronger effect = lower value 0.922 | locus YLR058C, strain SHM2, stronger effect = lower value 1.01 | locus YLR102C, strain apc9, stronger effect = lower value 1 | locus YLR113W, strain HOG1, stronger effect = lower value 1.02 | locus YLR221C, strain rsa3, stronger effect = lower value 0.997 | locus YLR258W, strain gsy2, stronger effect = lower value 1 | locus YLR262C, strain YPT6 (second series), stronger effect = lower value 0.973 | locus YLR262C, strain YPT6, stronger effect = lower value 0.981 | locus YLR268W, strain sec22, stronger effect = lower value 0.997 | locus YLR320W, strain mms22, stronger effect = lower value 1.01 | locus YLR330W, strain CHS5, stronger effect = lower value 1.02 | locus YLR342W, strain FKS1 (second series), stronger effect = lower value 1.06 | locus YLR342W, strain FKS1, stronger effect = lower value 1.01 | locus YLR357W, strain rsc2, stronger effect = lower value 1.01 | locus YLR370C, strain arc18, stronger effect = lower value 1.01 | locus YLR371W, strain rom2, stronger effect = lower value 1 | locus YLR384C, strain iki3, stronger effect = lower value 1.03 | locus YLR418C, strain cdc73, stronger effect = lower value 1 | locus YML016C, strain PPZ1, stronger effect = lower value 1.01 | locus YML032C, strain rad52, stronger effect = lower value 1.01 | locus YML120C, strain ndi1, stronger effect = lower value 1.02 | locus YML124C, strain tub3, stronger effect = lower value 0.999 | locus YMR058W, strain fet3, stronger effect = lower value 1.02 | locus YMR078C, strain ctf18, stronger effect = lower value 1 | locus YMR125W, strain sto1, stronger effect = lower value 0.992 | locus YMR129W, stronger effect = lower value 0.999 | locus YMR205C, strain PFK2, stronger effect = lower value 1.04 | locus YMR223W, strain ubp8, stronger effect = lower value 0.995 | locus YMR231W, strain pep5, stronger effect = lower value 1 | locus YMR307W, strain GAS1, stronger effect = lower value 0.948 | locus YNL067W, strain RPL9B, stronger effect = lower value 1 | locus YNL071W, strain lat1, stronger effect = lower value 1 | locus YNL153C, strain GIM3, stronger effect = lower value 1.02 | locus YNL183C, strain NPR1, stronger effect = lower value 0.946 | locus YNL209W, strain ssb2, stronger effect = lower value 1 | locus YNL233W, strain BNI4, stronger effect = lower value 1 | locus YNL248C, strain rpa49, stronger effect = lower value 0.986 | locus YNL250W, strain rad50, stronger effect = lower value 1.02 | locus YNL271C, strain bni1, stronger effect = lower value 0.993 | locus YNL298W, strain CLA4, stronger effect = lower value 0.992 | locus YNL307C, strain MCK1, stronger effect = lower value 1.01 | locus YNL322C, strain KRE1 (second series), stronger effect = lower value 1.01 | locus YNL322C, strain KRE1, stronger effect = lower value 1.01 | locus YNR049C, strain mso1, stronger effect = lower value 1 | locus YNR052C, strain pop2, stronger effect = lower value 0.989 | locus YOL012C, strain htz1 1.15 | locus YOL147C, strain pex11, stronger effect = lower value 1 | locus YOR001W, strain rrp6, stronger effect = lower value 0.999 | locus YOR061W, strain CKA2, stronger effect = lower value 1.01 | locus YOR069W, strain VPS5, stronger effect = lower value 1.01 | locus YOR070C, strain gyp1, stronger effect = lower value 1.01 | locus YOR080W, strain dia2, stronger effect = lower value 1.01 | locus YOR083W, strain WHI5, stronger effect = lower value 1 | locus YOR106W, strain vam3, stronger effect = lower value 0.949 | locus YOR136W, strain idh2, stronger effect = lower value 0.996 | locus YOR144C, strain elg1, stronger effect = lower value 1 | locus YOR184W, strain ser1, stronger effect = lower value 0.921 | locus YOR231W, strain MKK1, stronger effect = lower value 1.02 | locus YOR265W, strain rbl2, stronger effect = lower value 0.997 | locus YOR270C, strain vph1, stronger effect = lower value 1.01 | locus YOR290C, strain snf2, stronger effect = lower value 0.979 | locus YOR316C, strain cot1, stronger effect = lower value 1 | locus YPL051W, strain arl3, stronger effect = lower value 1 | locus YPL078C, strain atp4, stronger effect = lower value 0.999 | locus YPL106C, strain sse1, stronger effect = lower value 1.02 | locus YPL240C, strain hsp82, stronger effect = lower value 1 | locus YPL241C, strain CIN2, stronger effect = lower value 1.02 | locus YPL256C, strain CLN2, stronger effect = lower value 1.02 | locus YPR119W, strain clb2, stronger effect = lower value 0.993 | locus YPR141C, strain kar3, stronger effect = lower value 1.01 | locus YPR163C, strain tif3, stronger effect = lower value 1 | locus YPR167C, strain met16, stronger effect = lower value 0.993 | strain wtn01, stronger effect = lower value 1
